# Measurements taken from PubChem BioAssay (Tox21).
# Inconclusive results are not listed. A call without a number means that no potency is given here. A number with no mark means an inactive call. The source made the active and inactive calls. Calls follow the shape of the dose curve; as a rule, active = well fitted curve in the direction sought with a large enough effect in the repeat runs; inconclusive = weak or mixed curves; inactive = no such curve, though single readings can be large; an effect the other way counts as inactive or inconclusive.
# What was measured:
# [1] = target: Cytochrome P450 2C9 (Homo sapiens) (UniProt P11712); assay: Cytochrome P450 Family 2 Subfamily C Member 9 (CYP2C9) small molecule antagonists: luciferase reporter qHTS assay (AID 1671198); as to activity change, negative = inhibition: series mostly up to about 120 µM
# Sequence of Cytochrome P450 2C9 (Homo sapiens) (P11712 whole entry, looked up): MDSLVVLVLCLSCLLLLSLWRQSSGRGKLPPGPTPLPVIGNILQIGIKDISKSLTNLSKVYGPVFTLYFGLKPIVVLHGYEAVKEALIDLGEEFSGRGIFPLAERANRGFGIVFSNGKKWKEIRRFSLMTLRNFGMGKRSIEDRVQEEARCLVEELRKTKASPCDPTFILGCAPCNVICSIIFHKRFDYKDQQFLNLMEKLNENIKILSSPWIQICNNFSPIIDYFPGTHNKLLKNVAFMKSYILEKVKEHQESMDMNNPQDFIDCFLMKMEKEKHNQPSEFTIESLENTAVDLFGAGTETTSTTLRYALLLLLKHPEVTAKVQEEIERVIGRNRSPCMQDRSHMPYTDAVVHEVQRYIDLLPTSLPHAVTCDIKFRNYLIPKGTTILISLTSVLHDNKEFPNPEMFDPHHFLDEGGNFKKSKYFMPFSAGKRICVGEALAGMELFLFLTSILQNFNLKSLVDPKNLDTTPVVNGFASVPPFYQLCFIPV
# Method in brief: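 P450-Glo proluciferin substrate with CYP2C9 enzyme; 10 min RT preincubation, then NADPH regeneration 1 h at 37C; luciferin detection reagent 20 min RT, luminescence in relative luminescence units.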
# [2] = target: Cytochrome P450 1A2 (Homo sapiens) (UniProt P05177); assay: Cytochrome P450 Family 1 Subfamily A Member 2 (CYP1A2) small molecule antagonists: luciferase reporter qHTS assay (AID 1671199); as to activity change, negative = inhibition: series mostly up to about 120 µM
# Sequence of Cytochrome P450 1A2 (Homo sapiens) (P05177 whole entry, looked up): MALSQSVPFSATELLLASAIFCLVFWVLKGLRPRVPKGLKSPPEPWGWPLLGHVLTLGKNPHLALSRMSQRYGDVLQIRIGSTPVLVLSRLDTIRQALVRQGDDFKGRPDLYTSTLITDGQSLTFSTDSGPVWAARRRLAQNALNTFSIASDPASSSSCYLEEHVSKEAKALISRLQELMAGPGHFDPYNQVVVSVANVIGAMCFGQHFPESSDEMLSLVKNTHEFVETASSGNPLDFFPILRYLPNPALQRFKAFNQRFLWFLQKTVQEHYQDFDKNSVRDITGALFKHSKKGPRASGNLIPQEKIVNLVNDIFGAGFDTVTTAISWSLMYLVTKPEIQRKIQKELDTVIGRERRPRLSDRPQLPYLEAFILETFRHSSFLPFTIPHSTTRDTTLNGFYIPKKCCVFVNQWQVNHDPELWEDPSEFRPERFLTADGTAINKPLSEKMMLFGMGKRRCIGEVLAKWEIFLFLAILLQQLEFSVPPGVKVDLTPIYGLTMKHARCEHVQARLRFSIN
# Method in brief: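 CYP1A2 turnover of a luminogenic substrate was quantified after 1 h with NADPH regeneration at room temperature. Furafylline served as positive control.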
# [3] = target: Voltage-gated inwardly rectifying potassium channel KCNH2 (Homo sapiens) (UniProt Q12809); assay: Human Ether-a-go-go-Related Gene (hERG) channel small molecule antagonists: fluorescence cell-based qHTS assay (AID 1671200);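 as to activity change, negative = inhibition: hERG-expressing U2OS cells given a thallium stimulus after FluxOR II dye loading; series mostly up to about 77 µM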
# Sequence of Voltage-gated inwardly rectifying potassium channel KCNH2 (Homo sapiens) (Q12809 whole entry, looked up): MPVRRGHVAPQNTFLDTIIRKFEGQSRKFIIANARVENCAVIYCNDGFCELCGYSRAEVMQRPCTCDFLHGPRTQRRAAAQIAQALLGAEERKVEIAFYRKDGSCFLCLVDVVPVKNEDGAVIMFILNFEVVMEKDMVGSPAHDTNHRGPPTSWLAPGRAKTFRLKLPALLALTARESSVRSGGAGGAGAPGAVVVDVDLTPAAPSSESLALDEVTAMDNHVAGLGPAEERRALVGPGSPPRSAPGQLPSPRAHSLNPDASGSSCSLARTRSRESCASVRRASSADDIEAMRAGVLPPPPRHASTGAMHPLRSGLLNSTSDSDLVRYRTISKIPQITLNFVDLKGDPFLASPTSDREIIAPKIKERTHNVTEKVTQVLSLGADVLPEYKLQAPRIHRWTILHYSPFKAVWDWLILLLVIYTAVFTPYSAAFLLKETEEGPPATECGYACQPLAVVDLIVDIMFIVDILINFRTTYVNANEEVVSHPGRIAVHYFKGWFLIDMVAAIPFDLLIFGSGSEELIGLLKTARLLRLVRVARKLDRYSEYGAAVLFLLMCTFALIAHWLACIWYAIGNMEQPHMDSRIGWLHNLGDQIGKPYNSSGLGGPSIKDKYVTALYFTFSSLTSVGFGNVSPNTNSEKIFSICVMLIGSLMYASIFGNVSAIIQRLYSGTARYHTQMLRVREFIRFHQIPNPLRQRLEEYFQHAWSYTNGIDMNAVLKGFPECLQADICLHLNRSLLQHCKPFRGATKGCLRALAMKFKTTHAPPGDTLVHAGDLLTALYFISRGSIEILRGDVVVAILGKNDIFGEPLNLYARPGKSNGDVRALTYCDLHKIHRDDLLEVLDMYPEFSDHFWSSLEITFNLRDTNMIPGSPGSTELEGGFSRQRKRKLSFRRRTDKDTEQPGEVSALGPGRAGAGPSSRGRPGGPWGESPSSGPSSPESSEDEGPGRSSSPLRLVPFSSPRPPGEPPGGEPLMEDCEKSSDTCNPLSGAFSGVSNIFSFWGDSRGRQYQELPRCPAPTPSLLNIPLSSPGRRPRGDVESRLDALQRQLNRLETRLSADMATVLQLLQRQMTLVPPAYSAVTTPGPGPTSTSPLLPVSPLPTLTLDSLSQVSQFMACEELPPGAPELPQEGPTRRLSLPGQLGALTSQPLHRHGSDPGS
# Method in brief: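 Measured: Tl+ flux via fluorescence (480/540 nm) in hERG-expressing U2OS cells after 1 h dye loading at room temperature.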
# [4] = target: Cytochrome P450 3A4 (Homo sapiens) (UniProt P08684); assay: Cytochrome P450 Family 3 Subfamily A Member 4 (CYP3A4) small molecule antagonists: luciferase reporter qHTS assay (AID 1671201); as to activity change, negative = inhibition: series mostly up to about 120 µM
# Sequence of Cytochrome P450 3A4 (Homo sapiens) (P08684 whole entry, looked up): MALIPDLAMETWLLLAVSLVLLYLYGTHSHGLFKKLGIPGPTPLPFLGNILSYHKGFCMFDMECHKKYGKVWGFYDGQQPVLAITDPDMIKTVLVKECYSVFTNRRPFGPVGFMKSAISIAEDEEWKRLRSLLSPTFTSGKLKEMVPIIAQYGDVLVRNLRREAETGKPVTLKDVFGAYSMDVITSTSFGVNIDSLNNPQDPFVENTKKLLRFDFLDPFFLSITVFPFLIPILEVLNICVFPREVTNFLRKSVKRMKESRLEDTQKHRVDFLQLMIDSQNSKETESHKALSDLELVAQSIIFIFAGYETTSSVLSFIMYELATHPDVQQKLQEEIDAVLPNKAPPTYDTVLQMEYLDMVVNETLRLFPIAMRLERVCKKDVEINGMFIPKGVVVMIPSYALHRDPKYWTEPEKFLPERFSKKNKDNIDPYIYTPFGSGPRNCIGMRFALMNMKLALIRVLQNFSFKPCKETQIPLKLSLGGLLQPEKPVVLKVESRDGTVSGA
# Method in brief: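 Setup: enzyme-substrate mix, compound pin transfer, 10 min RT. Reaction: NADPH regeneration solution, 1 h RT. Readout: detection reagent stops turnover, luminescence measured after 20 min, expressed in relative luminescence units.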
# Also: nearly all actives have a fitted effect of over 50% in size.
# Potency is read from the fitted curve at half-maximal effect.
smiles,measurement,setting,value
CCCCC1=NC2(CCCC2)C(=O)N1Cc1ccc(-c2ccccc2-c2nn[nH]n2)cc1,Potency,[1],17.4 µM (active)
same,Potency,[2],inactive
same,Potency,[3],inactive
OC(C#CCN1CCCC1)(c1ccccc1)c1ccccc1,Potency,[1],15.5 µM (active)
same,Potency,[2],inactive
c1ccc(CNCCNCc2ccccc2)cc1,Potency,[1],inactive
O=C(Cl)c1cc(C(=O)Cl)cc(C(=O)Cl)c1,Potency,[1],28.3 µM (active)
same,Potency,[2],39.9 µM (active)
Cc1nn(C)c(Oc2ccccc2)c1/C=N/OCc1ccc(C(=O)OC(C)(C)C)cc1,Potency,[1],2.83 µM (active)
COc1cc(Cl)ccc1Oc1ccc(Cl)cc1Cl,Potency,[1],19.5 µM (active)
same,Potency,[2],12.3 µM (active)
same,Potency,[3],inactive
O=[N+]([O-])c1cccc(S(=O)(=O)O)c1,Potency,[1],32.2 µM (active)
same,Potency,[2],40.5 µM (active)
same,Potency,[3],22.2 µM (active)
CC/C=C\CCOC(=O)CC,Potency,[1],inactive
same,Potency,[2],inactive
same,Potency,[3],inactive
Brc1c2ccccc2cc2ccccc12,Potency,[1],35.9 µM (active)
same,Potency,[2],0.639 µM (active)
same,Potency,[3],inactive
O=C(O)CNCC(=O)O,"activity change, negative = inhibition",[1],-0.595% [at 10.5 µM]
same,"activity change, negative = inhibition",[2],-1.26% [at 10.5 µM]
same,"activity change, negative = inhibition",[3],4.26% [at 6.97 µM]
COc1cc2c(cc1OC)C(C(C(=O)N(CCc1ccc(OC)c(OC)c1OC)CCc1ccc(OC)c(OC)c1OC)c1ccccc1)=NCC2 (stereo not given),Potency,[1],11 µM (active)
same,Potency,[2],inactive
CC(C)=CCC/C(C)=C/CC/C(C)=C/CO,Potency,[1],17.8 µM (active)
same,Potency,[2],28.3 µM (active)
CCOC(=O)Cc1cccc2ccccc12,Potency,[1],inactive
same,Potency,[2],15.9 µM (active)
same,Potency,[3],inactive
C#CCN(C)CCCOc1ccc(Cl)cc1Cl,Potency,[1],17.4 µM (active)
same,Potency,[2],1.82 µM (active)
same,Potency,[3],8.49 µM (active)
c1cc(CCCc2ccncc2)ccn1,Potency,[1],5.64 µM (active)
same,Potency,[2],1.78 µM (active)
same,Potency,[3],inactive
C[N+](C)(C)CCOC(=O)CCC(=O)OCC[N+](C)(C)C,Potency,[1],inactive
same,Potency,[2],inactive
same,Potency,[3],inactive
OCCNCc1ccccc1,Potency,[1],inactive
OCCN1CCN(CCCN2c3ccccc3C=Cc3ccccc32)CC1,Potency,[1],inactive
same,Potency,[2],inactive
CN1CCC(=C2c3ccccc3Sc3ccccc32)CC1,Potency,[1],inactive
same,Potency,[2],inactive
same,Potency,[3],12 µM (active)
Clc1ccc(Cn2c(CN3CCCC3)nc3ccccc32)cc1,Potency,[1],15.5 µM (active)
same,Potency,[2],18.2 µM (active)
same,Potency,[3],1.34 µM (active)
N=c1ccn2c(n1)O[C@H]1[C@H](O)[C@@H](CO)O[C@H]12,Potency,[1],inactive
same,Potency,[2],inactive
same,Potency,[3],inactive
O=C1CCCCCCCCCCCC(=O)OCCO1,Potency,[1],63.3 µM (active)
same,Potency,[2],39.9 µM (active)
S=C([S-])NCCNC(=S)[S-].[Mn+2],Potency,[1],11.2 µM (active)
same,Potency,[2],25.2 µM (active)
same,Potency,[3],inactive
CCCCNc1ccc(C(=O)OCCOCCOCCOCCOCCOCCOCCOCCOCCOC)cc1,Potency,[1],12.3 µM (active)
same,Potency,[2],inactive
same,Potency,[3],inactive
O=C(O)C1(C(=O)Nc2ccc(Cl)cc2Cl)CC1,Potency,[1],15.9 µM (active)
same,Potency,[2],39.9 µM (active)
same,Potency,[3],inactive
COc1ccc2cccc(CCNC(C)=O)c2c1,Potency,[1],15.5 µM (active)
same,Potency,[2],4.9 µM (active)
same,Potency,[3],inactive
CCCCCCOC(=O)NC(=N)c1ccc(NCc2nc3cc(C(=O)N(CCC(=O)OCC)c4ccccn4)ccc3n2C)cc1,Potency,[1],3.09 µM (active)
same,Potency,[2],inactive
same,Potency,[3],0.601 µM (active)
CN(C)c1ccc(CCO)cc1,Potency,[1],19.9 µM (active)
same,Potency,[2],35.4 µM (active)
same,Potency,[3],inactive
same,Potency,[4],inactive
C[C@H]1C[C@H]2[C@@H]3CCC4=CC(=O)C=C[C@]4(C)[C@@]3(Cl)[C@@H](O)C[C@]2(C)[C@@]1(O)C(=O)CO,Potency,[1],17.4 µM (active)
same,Potency,[2],inactive
same,Potency,[4],inactive
CCOC(=O)NCCOc1ccc(Oc2ccccc2)cc1,Potency,[1],20 µM (active)
same,Potency,[2],11.2 µM (active)
same,Potency,[3],43.6 µM (active)
same,Potency,[4],inactive
O=CC1CC=CCC1 (stereo not given),Potency,[1],inactive
same,Potency,[3],inactive
NCc1ccccc1Sc1ccccc1CO,Potency,[1],9.77 µM (active)
same,Potency,[3],inactive
C1CCCNCCC1,Potency,[1],inactive
same,Potency,[2],inactive
same,Potency,[3],inactive
same,Potency,[4],inactive
Nc1ncn([C@H]2C[C@H](O)[C@@H](CO)O2)c(=O)n1,Potency,[1],inactive
same,Potency,[2],inactive
same,Potency,[3],inactive
same,Potency,[4],inactive
CN(C)c1ccc(C(c2ccccc2)c2ccc(N(C)C)cc2)cc1,Potency,[1],1.42 µM (active)
same,Potency,[2],14.2 µM (active)
same,Potency,[3],inactive
same,Potency,[4],4.48 µM (active)
CCCCCCCC#N,Potency,[1],inactive
same,Potency,[3],inactive
CC(C)(C)OCC1CO1 (stereo not given),Potency,[1],inactive
same,Potency,[2],inactive
same,Potency,[3],inactive
same,Potency,[4],inactive
OC[C@H]1O[C@@H](OCCc2ccc(O)cc2)[C@H](O)[C@@H](O)[C@@H]1O,Potency,[1],inactive
same,Potency,[2],inactive
same,Potency,[4],inactive
